The whole screen tested about 5,500 compounds, of which about 2,000 (36%) were called active. Not shown: some 18% with an inconclusive outcome. Cut-off read from the data, not from the text of the source: active = normalized growth mostly below about 0.91 (no sharp cut-off); inconclusive = no clear call, values can overlap the other calls; inactive = mostly above about 0.92. The list shows a part of the results.
Test: chemical genetic growth profiling, strain panel (AID 1159580);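 note: tested at 20 µM; growth read once vehicle control cultures reached saturation at 30 °C; 1 = growth at the plate median or of vehicle wells; lower values mean less growth of the strain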
Details: growth OD

Measured: normalized growth

O=C1NC(=O)C(=O)C(=O)N1
inactive: S. cerevisiae deletion strains, locus YJR075W, strain HOC1, active compounds read low 1.04 | S. cerevisiae deletion strains, locus YKL009W, strain mrt4, active compounds read low 0.992 | S. cerevisiae deletion strains, locus YKL068W, active compounds read low 0.997 | S. cerevisiae deletion strains, locus YKL085W, strain MDH1 (second series), active compounds read low 1 | S. cerevisiae deletion strains, locus YKL085W, strain MDH1, active compounds read low 1 | S. cerevisiae deletion strains, locus YKL160W, strain elf1, active compounds read low 0.989 | S. cerevisiae deletion strains, locus YKL190W, strain CNB1, active compounds read low 1.01 | S. cerevisiae deletion strains, locus YKR001C, strain vps1, active compounds read low 0.994 | S. cerevisiae deletion strains, locus YKR026C, strain gcn3, active compounds read low 0.992 | S. cerevisiae deletion strains, locus YKR091W, strain srl3, active compounds read low 0.989 | S. cerevisiae deletion strains, locus YLL001W, strain dnm1, active compounds read low 0.994 | S. cerevisiae deletion strains, locus YLL026W, active compounds read low 0.998 | S. cerevisiae deletion strains, locus YLL041C, strain sdh2, active compounds read low 1 | S. cerevisiae deletion strains, locus YLR027C, strain aat2, active compounds read low 1 | S. cerevisiae deletion strains, locus YLR039C, strain RIC1, active compounds read low 1.04 | S. cerevisiae deletion strains, locus YLR058C, strain SHM2, active compounds read low 1.02 | S. cerevisiae deletion strains, locus YLR102C, strain apc9, active compounds read low 0.987 | S. cerevisiae deletion strains, locus YLR113W, strain HOG1, active compounds read low 0.967 | S. cerevisiae deletion strains, locus YLR221C, strain rsa3, active compounds read low 0.99 | S. cerevisiae deletion strains, locus YLR258W, strain gsy2, active compounds read low 1.01 | S. cerevisiae deletion strains, locus YLR262C, strain YPT6 (second series), active compounds read low 0.989 | S. cerevisiae deletion strains, locus YLR262C, strain YPT6, active compounds read low 1.04 | S. cerevisiae deletion strains, locus YLR268W, strain sec22, active compounds read low 0.968 | S. cerevisiae deletion strains, locus YLR320W, strain mms22, active compounds read low 0.994 | S. cerevisiae deletion strains, locus YLR330W, strain CHS5, active compounds read low 1.01 | S. cerevisiae deletion strains, locus YLR342W, strain FKS1 (second series), active compounds read low 1.05 | S. cerevisiae deletion strains, locus YLR342W, strain FKS1, active compounds read low 0.975 | S. cerevisiae deletion strains, locus YLR357W, strain rsc2, active compounds read low 0.952 | S. cerevisiae deletion strains, locus YLR370C, strain arc18, active compounds read low 0.982 | S. cerevisiae deletion strains, locus YLR371W, strain rom2, active compounds read low 0.978 | S. cerevisiae deletion strains, locus YLR384C, strain iki3, active compounds read low 0.99 | S. cerevisiae deletion strains, locus YLR418C, strain cdc73, active compounds read low 0.991 | S. cerevisiae deletion strains, locus YML016C, strain PPZ1, active compounds read low 1.01 | S. cerevisiae deletion strains, locus YML032C, strain rad52, active compounds read low 0.976 | S. cerevisiae deletion strains, locus YML120C, strain ndi1, active compounds read low 0.99 | S. cerevisiae deletion strains, locus YML124C, strain tub3, active compounds read low 0.993 | S. cerevisiae deletion strains, locus YMR058W, strain fet3, active compounds read low 0.999 | S. cerevisiae deletion strains, locus YMR078C, strain ctf18, active compounds read low 0.98 | S. cerevisiae deletion strains, locus YMR125W, strain sto1, active compounds read low 0.982 | S. cerevisiae deletion strains, locus YMR129W, active compounds read low 0.982 | S. cerevisiae deletion strains, locus YMR205C, strain PFK2, active compounds read low 1 | S. cerevisiae deletion strains, locus YMR223W, strain ubp8, active compounds read low 1.01 | S. cerevisiae deletion strains, locus YMR231W, strain pep5, active compounds read low 0.98 | S. cerevisiae deletion strains, locus YMR263W, strain SAP30, active compounds read low 1.01 | S. cerevisiae deletion strains, locus YMR307W, strain GAS1, active compounds read low 1.03 | S. cerevisiae deletion strains, locus YNL067W, strain RPL9B, active compounds read low 1.01 | S. cerevisiae deletion strains, locus YNL071W, strain lat1, active compounds read low 0.988 | S. cerevisiae deletion strains, locus YNL128W, strain TEP1, active compounds read low 1.02 | S. cerevisiae deletion strains, locus YNL153C, strain GIM3, active compounds read low 1.02 | S. cerevisiae deletion strains, locus YNL183C, strain NPR1, active compounds read low 0.912 | S. cerevisiae deletion strains, locus YNL209W, strain ssb2, active compounds read low 0.985 | S. cerevisiae deletion strains, locus YNL233W, strain BNI4, active compounds read low 1.01 | S. cerevisiae deletion strains, locus YNL248C, strain rpa49, active compounds read low 0.996 | S. cerevisiae deletion strains, locus YNL250W, strain rad50, active compounds read low 0.995 | S. cerevisiae deletion strains, locus YNL271C, strain bni1, active compounds read low 0.995 | S. cerevisiae deletion strains, locus YNL298W, strain CLA4, active compounds read low 0.999 | S. cerevisiae deletion strains, locus YNL307C, strain MCK1, active compounds read low 1.01 | S. cerevisiae deletion strains, locus YNL322C, strain KRE1 (second series), active compounds read low 0.989 | S. cerevisiae deletion strains, locus YNL322C, strain KRE1, active compounds read low 1.01 | S. cerevisiae deletion strains, locus YNR049C, strain mso1, active compounds read low 0.988 | S. cerevisiae deletion strains, locus YNR052C, strain pop2, active compounds read low 0.971 | S. cerevisiae deletion strains, locus YOL006C, strain TOP1, active compounds read low 1.1 | S. cerevisiae deletion strains, locus YOL012C, strain htz1 0.951 | S. cerevisiae deletion strains, locus YOL147C, strain pex11, active compounds read low 0.998 | S. cerevisiae deletion strains, locus YOR001W, strain rrp6, active compounds read low 0.969 | S. cerevisiae deletion strains, locus YOR061W, strain CKA2, active compounds read low 1.01 | S. cerevisiae deletion strains, locus YOR069W, strain VPS5, active compounds read low 1.01 | S. cerevisiae deletion strains, locus YOR070C, strain gyp1, active compounds read low 0.984 | S. cerevisiae deletion strains, locus YOR080W, strain dia2, active compounds read low 0.99 | S. cerevisiae deletion strains, locus YOR083W, strain WHI5, active compounds read low 0.996 | S. cerevisiae deletion strains, locus YOR106W, strain vam3, active compounds read low 0.99 | S. cerevisiae deletion strains, locus YOR136W, strain idh2, active compounds read low 0.996 | S. cerevisiae deletion strains, locus YOR144C, strain elg1, active compounds read low 0.987 | S. cerevisiae deletion strains, locus YOR184W, strain ser1, active compounds read low 0.997 | S. cerevisiae deletion strains, locus YOR231W, strain MKK1, active compounds read low 0.964 | S. cerevisiae deletion strains, locus YOR265W, strain rbl2, active compounds read low 1.01 | S. cerevisiae deletion strains, locus YOR270C, strain vph1, active compounds read low 1.07 | S. cerevisiae deletion strains, locus YOR290C, strain snf2, active compounds read low 0.983 | S. cerevisiae deletion strains, locus YOR316C, strain cot1, active compounds read low 0.987 | S. cerevisiae deletion strains, locus YPL051W, strain arl3, active compounds read low 1.01 | S. cerevisiae deletion strains, locus YPL055C, strain LGE1, active compounds read low 1.04 | S. cerevisiae deletion strains, locus YPL078C, strain atp4, active compounds read low 0.987 | S. cerevisiae deletion strains, locus YPL106C, strain sse1, active compounds read low 0.99 | S. cerevisiae deletion strains, locus YPL240C, strain hsp82, active compounds read low 0.995 | S. cerevisiae deletion strains, locus YPL241C, strain CIN2, active compounds read low 1.01 | S. cerevisiae deletion strains, locus YPL256C, strain CLN2, active compounds read low 0.955 | S. cerevisiae deletion strains, locus YPR119W, strain clb2, active compounds read low 0.983 | S. cerevisiae deletion strains, locus YPR141C, strain kar3, active compounds read low 0.994 | S. cerevisiae deletion strains, locus YPR163C, strain tif3, active compounds read low 0.987 | S. cerevisiae deletion strains, locus YPR167C, strain met16, active compounds read low 0.986 | S. cerevisiae deletion strains, strain wtn01, active compounds read low 0.98 | S. cerevisiae strains, strain wild type, active compounds read low 1.02
